Screening results deposited in PubChem BioAssay by National Center for Advancing Translational Sciences (NCATS).
HT1080NT lethal: kills 2HG-producing HT-1080-NT fibrosarcoma cells | AID 686970 | hit rate 1.6% among 360,000 | HT-1080-NT fibrosarcoma viability, CellTiter-Glo ATP luminescence, 48 h | Potency, µM (highest dose often 46.1 µM), most hits filed as cytotoxic;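 note: NT is the 2HG producing partner of a matched IDH1 knockdown line; nearly all actives have a fitted effect of over 55% in size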
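Compounds were tested in concentration-response format on HT-1080-NT cells for 48 hours at 37 degrees C. Cell viability came from CellTiter-Glo luminescence; curves were classified by r2, response magnitude and activity.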
SW480 rereplic: inducers of DNA re-replication in SW480 colon cancer cells. SW480 DNA re-replication, Hoechst DNA content imaging, 48 h. AID 624297. Potency, µM (doses to about 46.1 µM), hits mostly activators. hit rate 1.8% among 340,000; note: nearly all actives have a fitted effect of over 55% in size
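Treated cells incubate 48 hr (37 C, 5% CO2), are stained 40 min with Hoechst, and nuclear fluorescence is enumerated; a rise in nuclei with high DNA signal marks re-replication.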
MCF10A rereplic: induces DNA re-replication in MCF 10a normal breast cells. MCF 10A DNA re-replication, Hoechst nuclear intensity, 48 h. Potency, µM (series often up to 46.1 µM), hits mostly activators. hit rate 2.9% among 350,000. AID 624296; note: nearly all actives have a fitted effect of over 50% in size
KB-3-1 tox: kills parental KB-3-1 adenocarcinoma cells | Potency, µM (series often up to 46.1 µM), usual class: cytotoxic | hit rate 1.4% among 400,000 | AID 1347075 | KB-3-1 viability, CellTiter-Glo ATP luminescence, 72 h; note: nearly all actives have a fitted effect of over 60% in size
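KB-3-1 parental drug-naive adenocarcinoma cells in DMEM/10% FBS, incubated 72 h at 37 C with pin-transferred compounds across a concentration series. Viability by CellTiter-Glo luminescence; concentration-response curves fitted after normalization.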
HT1080 IDH1KD tx: kills HT-1080 cells with IDH1 knockdown; HT-1080 IDH1 knockdown viability, ATP luminescence, 48 h; Potency, µM (doses to about 46.1 µM), most hits filed as cytotoxic; hit rate 2% among 360,000; AID 686971
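Viability of IDH1-knockdown HT-1080 fibrosarcoma cells was assessed by CellTiter-Glo after 48 h at 37 °C with titrated compound; concentration-effect curves were classified by fit quality and response size.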
KB-V1 cytotox: KB-V1 MDR subline cytotoxicity. KB-V1 MDR cells viability, CellTiter-Glo, 72 h. Potency, µM (highest dose often 46.1 µM), usual class: cytotoxic. hit rate 3.4% among 400,000; note: nearly all actives have a fitted effect of over 60% in size
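Luminescent ATP read-out (CellTiter-Glo, 10 min) measures survival of drug-selected KB-V1 MDR cells after 72 h, 37 degrees C compound exposure. Medium: phenol-red-free DMEM, 10% FBS. Values from fitted concentration-response curves.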
Large screens that a line does not name were inactive. Rows were chosen to be rich in hits. Some 8% of all compounds tested hit in one or more screens of this group. Calls come from the whole dose curve; as a rule, active = well fitted curve in the direction sought with a large enough effect; inconclusive = small, poorly fitted or top-dose-only effect, or another doubt; inactive = no such curve, though single readings can be large; an effect the other way counts as inactive or inconclusive.

CC(=O)Nc1ncnc2c1c(-c1ccc(Cl)cc1)nn2C(C)(C)C	MCF10A rereplic inconclusive
Cc1cccc(OCC(=O)NC(C)C(=O)N/N=C/c2c(OCc3ccccc3)ccc3ccccc23)c1 (stereo not given)	HT1080NT lethal inconclusive, SW480 rereplic inconclusive, KB-3-1 tox inconclusive, HT1080 IDH1KD tx inconclusive, KB-V1 cytotox 16µM
Cc1nc([N+](=O)[O-])c(C(=O)OCc2ccccc2Br)n1C	KB-3-1 tox inconclusive, KB-V1 cytotox 21µM
Cc1c2oc3c(C)ccc(C(=O)N[C@@H]4C(=O)N[C@H](C(C)C)C(=O)N5CCC[C@H]5C(=O)N(C)CC(=O)N(C)[C@@H](C(C)C)C(=O)O[C@@H]4C)c3nc-2c(C(=O)N[C@@H]2C(=O)N[C@H](C(C)C)C(=O)N3CCC[C@H]3C(=O)N(C)CC(=O)N(C)[C@@H](C(C)C)C(=O)O[C@@H]2C)c(N)c1=O	none (no result: HT1080NT lethal, KB-3-1 tox, HT1080 IDH1KD tx, KB-V1 cytotox)
CCC(C(=O)NCc1ccccc1)n1ncn2c(cc3occc32)c1=O (stereo not given)	none (no result: HT1080NT lethal, SW480 rereplic, MCF10A rereplic, HT1080 IDH1KD tx)
NS(=O)(=O)c1ccc(NC(=O)Nc2ccccc2)cc1	none
CCCC(=O)N1CCN(c2ccc(NC(=O)c3ccc([N+](=O)[O-])o3)cc2Cl)CC1	HT1080NT lethal 16.4µM, MCF10A rereplic 1.84µM, KB-3-1 tox inconclusive, HT1080 IDH1KD tx inconclusive, KB-V1 cytotox inconclusive
CC(C)=Nc1ccccc1C1COC(=O)C1=N (stereo not given)	SW480 rereplic 0.52µM
Cc1ccc2nc(-c3ccc(NS(=O)(=O)c4c(C)n(C)c(=O)n(C)c4=O)cc3)sc2c1	SW480 rereplic 21µM, MCF10A rereplic 7.3µM, KB-V1 cytotox inconclusive
Cc1cc2nn(-c3cccc4ccccc34)nc2cc1N	MCF10A rereplic 21µM
COc1ccc(NS(=O)(=O)c2ccc(O)c(NC(=O)c3cc4c(C)nn(-c5ccc(F)cc5)c4s3)c2)cc1	HT1080NT lethal inconclusive, SW480 rereplic inconclusive, MCF10A rereplic 8.2µM, KB-3-1 tox inconclusive, HT1080 IDH1KD tx inconclusive
C[C@H](CN1c2ccccc2Sc2cccnc21)N(C)C	none (no result: HT1080NT lethal, KB-3-1 tox, HT1080 IDH1KD tx, KB-V1 cytotox)
Cc1nn(S(=O)(=O)c2ccc(C(C)C)cc2)c(C)c1S(=O)(=O)N1CCCCCC1	KB-V1 cytotox inconclusive (no result: HT1080NT lethal, SW480 rereplic, MCF10A rereplic, HT1080 IDH1KD tx)
COc1ccc2c(c1OC)C(=O)OC2c1ccc(O)cc1 (stereo not given)	none (no result: HT1080NT lethal, SW480 rereplic, MCF10A rereplic, HT1080 IDH1KD tx)
CC(=O)Nc1ccc(NC2=CC(=O)c3ccccc3C2=O)cc1	HT1080NT lethal inconclusive, HT1080 IDH1KD tx inconclusive
CCN(CC)c1ccc(NC2=C(Cl)C(=O)c3ccccc3C2=O)cc1	HT1080NT lethal inconclusive, SW480 rereplic inconclusive, MCF10A rereplic 4.61µM, KB-3-1 tox inconclusive, HT1080 IDH1KD tx inconclusive, KB-V1 cytotox inconclusive
Cc1ccc(C)c(CSc2nnc([C@@H](N)C(C)C)o2)c1	KB-V1 cytotox 15µM
COC(=O)/C(=N/Nc1ccccc1)N1CCCc2ccccc21	KB-3-1 tox inconclusive, KB-V1 cytotox 20.6µM
CN(Cc1ccccc1)C1=CC(=[N+]2CCCC2)CC(C)(C)C1	HT1080NT lethal inconclusive, HT1080 IDH1KD tx inconclusive
NC(=O)c1cccc(-c2ccnc3c2CC(C(=O)Nc2cccc(C(F)(F)F)c2)O3)c1 (stereo not given)	HT1080NT lethal inconclusive, KB-3-1 tox inconclusive, HT1080 IDH1KD tx inconclusive, KB-V1 cytotox 23µM (no result: SW480 rereplic, MCF10A rereplic)
S=C1SCN(Cc2cccnc2)CN1Cc1ccccc1	HT1080NT lethal inconclusive, HT1080 IDH1KD tx 21µM
CCC1=Nc2cc(C(=O)NCc3ccco3)ccc2Sc2ccc(Cl)cc21	HT1080NT lethal 5.17µM, SW480 rereplic 7.94µM, MCF10A rereplic 3.66µM, KB-3-1 tox 1.46µM, HT1080 IDH1KD tx inconclusive, KB-V1 cytotox 1.46µM
COc1ccccc1CN(Cc1ccco1)c1cnc(S(C)(=O)=O)nc1C(=O)Nc1ccccc1Cl	KB-V1 cytotox inconclusive (no result: HT1080NT lethal, SW480 rereplic, MCF10A rereplic, HT1080 IDH1KD tx)
O=C(NCc1ccc(OC(F)(F)F)cc1)c1cc(-c2ccccc2)nn1CC1CC(c2cccnc2)=NO1 (stereo not given)	KB-V1 cytotox 21µM
COc1cccc(NC(=O)COC(=O)c2c3c(nc4ccccc24)CCC(C)C3)c1 (stereo not given)	SW480 rereplic inconclusive, MCF10A rereplic 10.3µM, KB-3-1 tox inconclusive, HT1080 IDH1KD tx inconclusive, KB-V1 cytotox 2.91µM
O=C(CNC(=O)c1ccccc1O)N/N=C/c1cc(Br)ccc1OC(=O)/C=C/c1ccco1	HT1080NT lethal inconclusive, SW480 rereplic inconclusive, KB-3-1 tox inconclusive, HT1080 IDH1KD tx inconclusive, KB-V1 cytotox inconclusive
Cc1cc(OCCn2cncn2)ccc1[N+](=O)[O-]	none
CC(NC(=O)c1ccc(Cl)c(Cl)c1)c1ccc(-c2ccccc2)cc1 (stereo not given)	none
